# From paper PMC7862700, “An all-to-all approach to the identification of sequence-specific readers for epigenetic DNA modifications on cytosine”
# Legend:
# Assay in all cases: DAPPL (digital affinity profiling via proximity ligation, sequencing); 10 mM Tris-HCl pH 7.5, 50 mM NaCl, 1 mM DTT, 4% glycerol, room temperature, 30 min; GST-TFs on glutathione beads, 16-mer random dsDNA library, 0.1% formaldehyde crosslink after washing; high values mean tight binding
# FEV = biological target: T1, FEV (Homo sapiens, UniProt Q99581 1-238); settings: protein: recombinant; tags: N-terminal GST; dsDNA, one strand shown
# T1 sequence: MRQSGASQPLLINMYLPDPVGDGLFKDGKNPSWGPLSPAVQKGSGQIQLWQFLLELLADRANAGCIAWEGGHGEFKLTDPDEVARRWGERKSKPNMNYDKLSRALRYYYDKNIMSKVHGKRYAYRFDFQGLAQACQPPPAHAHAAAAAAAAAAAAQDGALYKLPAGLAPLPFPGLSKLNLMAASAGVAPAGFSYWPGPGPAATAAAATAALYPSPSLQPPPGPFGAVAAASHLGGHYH
# Procedure, shortened: (§1)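 Human transcription factors fused to GST were expressed in yeast, captured on glutathione beads, given DNA barcodes and pooled with a GST-only negative control. Pools were incubated with 200 nmole of a 16-mer random double-stranded DNA library in Tris/NaCl/DTT/glycerol buffer at room temperature for 30 min. They were then washed, crosslinked with 0.1% formaldehyde, proximity-ligated (BsaI/T4 ligase, 1 h, 37 °C), PCR-amplified and sequenced on an Illumina NextSeq500. Binding signal is each 6-mer's read frequency for a factor divided by its frequency for the GST control.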
# ETV5 = ETV5 (Homo sapiens, UniProt P41161 1-510); settings: protein: recombinant; tags: N-terminal GST; dsDNA, one strand shown
# Sequence of ETV5 (P41161 whole entry): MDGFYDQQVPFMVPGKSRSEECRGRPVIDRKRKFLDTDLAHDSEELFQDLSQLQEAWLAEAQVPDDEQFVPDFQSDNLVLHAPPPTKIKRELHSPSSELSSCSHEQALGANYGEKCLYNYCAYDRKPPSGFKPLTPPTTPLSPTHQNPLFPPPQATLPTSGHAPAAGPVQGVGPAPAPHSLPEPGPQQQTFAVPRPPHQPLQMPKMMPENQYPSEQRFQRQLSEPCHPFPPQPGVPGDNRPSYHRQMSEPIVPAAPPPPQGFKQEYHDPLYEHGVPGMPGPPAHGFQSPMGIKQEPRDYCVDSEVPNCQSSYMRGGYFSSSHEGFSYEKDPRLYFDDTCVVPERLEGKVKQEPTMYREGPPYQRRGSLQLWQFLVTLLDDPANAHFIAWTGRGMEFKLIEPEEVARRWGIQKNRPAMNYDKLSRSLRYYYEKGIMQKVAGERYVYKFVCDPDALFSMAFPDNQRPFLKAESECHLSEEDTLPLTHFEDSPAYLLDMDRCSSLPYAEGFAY
# Procedure, shortened: as §1
# HSF1 = HSF1 (Homo sapiens, UniProt Q00613 1-529); settings: protein: recombinant; tags: N-terminal GST; chain copies: 3; dsDNA, one strand shown
# Sequence of HSF1 (Q00613 whole entry): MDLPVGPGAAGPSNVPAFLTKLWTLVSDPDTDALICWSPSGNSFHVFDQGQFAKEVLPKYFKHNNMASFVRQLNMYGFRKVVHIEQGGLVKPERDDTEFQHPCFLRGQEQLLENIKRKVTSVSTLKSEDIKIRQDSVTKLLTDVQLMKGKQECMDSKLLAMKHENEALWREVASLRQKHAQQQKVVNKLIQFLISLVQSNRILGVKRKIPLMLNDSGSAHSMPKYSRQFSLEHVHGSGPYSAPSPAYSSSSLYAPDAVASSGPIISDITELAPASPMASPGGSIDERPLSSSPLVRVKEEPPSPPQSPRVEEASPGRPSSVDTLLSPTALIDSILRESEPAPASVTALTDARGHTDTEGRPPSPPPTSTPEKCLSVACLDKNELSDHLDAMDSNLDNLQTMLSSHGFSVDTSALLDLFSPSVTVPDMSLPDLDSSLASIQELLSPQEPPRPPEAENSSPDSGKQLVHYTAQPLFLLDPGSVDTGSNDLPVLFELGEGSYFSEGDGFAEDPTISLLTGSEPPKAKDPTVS
# Procedure, shortened: as §1
# SPIC = biological target: T2, SPIC (Homo sapiens, UniProt Q8N5J4 1-248); settings: protein: recombinant; tags: N-terminal GST; dsDNA, one strand shown
# T2 sequence: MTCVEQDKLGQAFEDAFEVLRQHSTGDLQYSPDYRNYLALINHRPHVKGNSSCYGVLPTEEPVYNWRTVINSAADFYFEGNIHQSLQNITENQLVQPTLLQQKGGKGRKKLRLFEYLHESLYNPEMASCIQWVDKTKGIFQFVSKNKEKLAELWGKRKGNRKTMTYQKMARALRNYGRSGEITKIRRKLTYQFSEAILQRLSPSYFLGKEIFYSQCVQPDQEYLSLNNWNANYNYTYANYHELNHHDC
# Procedure, shortened: as §1
# ELF4 = ELF4 (Homo sapiens, UniProt Q99607 1-663); settings: protein: recombinant; tags: N-terminal GST; dsDNA, one strand shown
# Sequence of ELF4 (Q99607 whole entry): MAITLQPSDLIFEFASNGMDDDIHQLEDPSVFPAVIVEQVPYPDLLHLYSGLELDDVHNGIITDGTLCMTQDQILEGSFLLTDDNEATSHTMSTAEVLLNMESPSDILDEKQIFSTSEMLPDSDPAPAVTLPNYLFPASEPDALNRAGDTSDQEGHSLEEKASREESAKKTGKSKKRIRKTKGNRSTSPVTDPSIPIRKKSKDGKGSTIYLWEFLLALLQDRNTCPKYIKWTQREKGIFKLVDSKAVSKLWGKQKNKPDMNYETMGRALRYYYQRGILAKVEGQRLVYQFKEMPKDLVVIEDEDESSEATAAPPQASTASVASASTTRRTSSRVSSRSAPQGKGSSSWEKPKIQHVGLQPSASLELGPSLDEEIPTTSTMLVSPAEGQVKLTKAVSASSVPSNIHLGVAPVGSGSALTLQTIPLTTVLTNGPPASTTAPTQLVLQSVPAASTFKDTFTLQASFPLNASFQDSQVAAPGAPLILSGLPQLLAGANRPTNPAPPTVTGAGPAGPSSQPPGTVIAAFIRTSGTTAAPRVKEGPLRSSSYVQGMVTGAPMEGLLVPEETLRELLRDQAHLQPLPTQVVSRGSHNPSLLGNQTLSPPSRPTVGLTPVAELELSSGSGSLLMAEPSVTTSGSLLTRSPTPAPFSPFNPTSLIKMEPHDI
# Procedure, shortened: as §1
# ELK4 = biological target: T3, ELK4 (Homo sapiens, UniProt P28324-2 1-405); settings: protein: recombinant; tags: N-terminal GST; dsDNA, one strand shown
# T3 sequence: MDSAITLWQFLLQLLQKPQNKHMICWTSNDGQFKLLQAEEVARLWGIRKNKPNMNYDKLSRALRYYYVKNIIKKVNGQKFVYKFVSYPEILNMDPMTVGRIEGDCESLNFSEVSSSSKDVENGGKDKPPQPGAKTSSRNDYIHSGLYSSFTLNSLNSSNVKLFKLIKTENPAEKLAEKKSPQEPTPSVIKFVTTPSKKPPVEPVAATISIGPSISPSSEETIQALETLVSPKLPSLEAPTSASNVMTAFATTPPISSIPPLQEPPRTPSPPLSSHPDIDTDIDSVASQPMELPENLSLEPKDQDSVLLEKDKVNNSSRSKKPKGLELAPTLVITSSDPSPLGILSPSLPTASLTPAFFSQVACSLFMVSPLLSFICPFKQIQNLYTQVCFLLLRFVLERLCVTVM
# Procedure, shortened: as §1
# ETV2 = biological target: T4, ETV2 (Homo sapiens, UniProt O00321 1-342); settings: protein: recombinant; tags: N-terminal GST; dsDNA, one strand shown
# T4 sequence: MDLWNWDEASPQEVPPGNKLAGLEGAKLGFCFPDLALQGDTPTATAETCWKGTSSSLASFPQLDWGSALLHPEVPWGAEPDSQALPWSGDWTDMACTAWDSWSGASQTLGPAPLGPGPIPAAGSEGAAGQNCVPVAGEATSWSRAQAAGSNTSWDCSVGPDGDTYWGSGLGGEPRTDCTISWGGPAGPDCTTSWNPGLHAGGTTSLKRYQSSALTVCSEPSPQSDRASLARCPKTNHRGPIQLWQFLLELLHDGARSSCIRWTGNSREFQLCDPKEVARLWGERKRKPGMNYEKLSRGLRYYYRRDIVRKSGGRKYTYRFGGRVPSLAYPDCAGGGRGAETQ
# Procedure, shortened: as §1
# ELF3 = biological target: T5, ELF3 (Homo sapiens, UniProt P78545 1-371); settings: protein: recombinant; tags: N-terminal GST; dsDNA, one strand shown
# T5 sequence: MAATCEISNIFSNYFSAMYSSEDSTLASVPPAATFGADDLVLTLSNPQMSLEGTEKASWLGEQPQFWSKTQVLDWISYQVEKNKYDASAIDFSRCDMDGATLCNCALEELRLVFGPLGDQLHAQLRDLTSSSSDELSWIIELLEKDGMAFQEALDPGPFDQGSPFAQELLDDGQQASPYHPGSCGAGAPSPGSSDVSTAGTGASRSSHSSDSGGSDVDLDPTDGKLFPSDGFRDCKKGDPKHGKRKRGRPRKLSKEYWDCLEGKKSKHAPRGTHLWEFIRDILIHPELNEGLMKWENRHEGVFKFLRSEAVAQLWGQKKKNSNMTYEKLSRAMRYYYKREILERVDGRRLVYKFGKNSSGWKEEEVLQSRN
# Procedure, shortened: as §1
# CRX = CRX (Homo sapiens, UniProt O43186 1-299); settings: protein: recombinant; tags: N-terminal GST; dsDNA, one strand shown
# Sequence of CRX (O43186 whole entry): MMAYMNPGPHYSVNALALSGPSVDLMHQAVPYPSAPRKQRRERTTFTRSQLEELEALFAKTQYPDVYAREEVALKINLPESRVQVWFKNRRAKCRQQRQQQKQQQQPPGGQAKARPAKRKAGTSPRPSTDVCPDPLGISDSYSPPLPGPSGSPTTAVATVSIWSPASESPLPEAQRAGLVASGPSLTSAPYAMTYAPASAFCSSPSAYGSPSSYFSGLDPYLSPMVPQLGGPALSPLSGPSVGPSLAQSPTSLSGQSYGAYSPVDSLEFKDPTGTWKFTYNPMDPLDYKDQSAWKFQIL
# Procedure, shortened: as §1
# ETV1 = ETV1 (Homo sapiens, UniProt P50549 1-477); settings: protein: recombinant; tags: N-terminal GST; dsDNA, one strand shown
# Sequence of ETV1 (P50549 whole entry): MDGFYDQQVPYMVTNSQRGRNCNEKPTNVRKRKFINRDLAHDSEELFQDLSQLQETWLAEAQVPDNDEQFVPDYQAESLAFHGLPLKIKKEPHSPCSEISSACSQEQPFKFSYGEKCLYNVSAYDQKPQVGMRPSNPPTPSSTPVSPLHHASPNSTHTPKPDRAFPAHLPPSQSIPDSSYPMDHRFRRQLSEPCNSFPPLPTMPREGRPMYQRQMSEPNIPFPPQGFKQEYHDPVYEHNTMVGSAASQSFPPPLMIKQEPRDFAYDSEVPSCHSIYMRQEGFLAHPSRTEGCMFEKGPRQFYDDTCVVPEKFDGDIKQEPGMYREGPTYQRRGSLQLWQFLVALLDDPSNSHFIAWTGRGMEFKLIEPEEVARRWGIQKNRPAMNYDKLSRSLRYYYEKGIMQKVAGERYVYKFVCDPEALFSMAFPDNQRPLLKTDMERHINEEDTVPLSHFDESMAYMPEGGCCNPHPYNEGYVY
# Procedure, shortened: as §1
# ERF = biological target: T6, ERF (Homo sapiens, UniProt P50548 1-548); settings: protein: recombinant; tags: N-terminal GST; dsDNA, one strand shown
# T6 sequence: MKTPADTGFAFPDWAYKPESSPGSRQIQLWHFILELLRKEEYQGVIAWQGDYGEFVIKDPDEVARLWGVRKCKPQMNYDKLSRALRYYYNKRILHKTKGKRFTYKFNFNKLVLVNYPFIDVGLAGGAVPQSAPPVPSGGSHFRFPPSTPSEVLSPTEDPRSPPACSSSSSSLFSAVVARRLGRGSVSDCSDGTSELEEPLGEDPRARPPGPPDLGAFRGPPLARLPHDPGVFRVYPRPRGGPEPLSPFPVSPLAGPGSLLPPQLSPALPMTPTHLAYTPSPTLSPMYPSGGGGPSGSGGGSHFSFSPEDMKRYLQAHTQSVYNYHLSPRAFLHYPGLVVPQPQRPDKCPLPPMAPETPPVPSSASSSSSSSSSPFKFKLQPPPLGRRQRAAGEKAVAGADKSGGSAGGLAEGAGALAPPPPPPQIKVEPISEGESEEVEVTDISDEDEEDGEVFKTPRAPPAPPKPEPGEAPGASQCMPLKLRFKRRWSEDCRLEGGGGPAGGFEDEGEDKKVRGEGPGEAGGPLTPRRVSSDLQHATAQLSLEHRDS
# Procedure, shortened: as §1
# ETV3L = biological target: T7, ETV3L (Homo sapiens, UniProt Q6ZN32 1-361); settings: protein: recombinant; tags: N-terminal GST; dsDNA, one strand shown
# T7 sequence: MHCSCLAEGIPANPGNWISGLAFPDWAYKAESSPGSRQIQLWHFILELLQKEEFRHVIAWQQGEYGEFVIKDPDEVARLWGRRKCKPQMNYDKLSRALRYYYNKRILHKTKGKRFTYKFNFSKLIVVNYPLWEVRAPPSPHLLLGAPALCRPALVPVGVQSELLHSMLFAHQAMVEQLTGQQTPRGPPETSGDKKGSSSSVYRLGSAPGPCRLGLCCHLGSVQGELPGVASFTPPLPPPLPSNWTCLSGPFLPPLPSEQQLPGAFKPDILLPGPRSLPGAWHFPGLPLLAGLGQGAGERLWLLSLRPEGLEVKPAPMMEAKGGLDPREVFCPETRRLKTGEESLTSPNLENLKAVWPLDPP
# Procedure, shortened: as §1
# ETS2 = biological target: T8, ETS2 (Homo sapiens, UniProt P15036 1-469); settings: protein: recombinant; tags: N-terminal GST; dsDNA, one strand shown
# T8 sequence: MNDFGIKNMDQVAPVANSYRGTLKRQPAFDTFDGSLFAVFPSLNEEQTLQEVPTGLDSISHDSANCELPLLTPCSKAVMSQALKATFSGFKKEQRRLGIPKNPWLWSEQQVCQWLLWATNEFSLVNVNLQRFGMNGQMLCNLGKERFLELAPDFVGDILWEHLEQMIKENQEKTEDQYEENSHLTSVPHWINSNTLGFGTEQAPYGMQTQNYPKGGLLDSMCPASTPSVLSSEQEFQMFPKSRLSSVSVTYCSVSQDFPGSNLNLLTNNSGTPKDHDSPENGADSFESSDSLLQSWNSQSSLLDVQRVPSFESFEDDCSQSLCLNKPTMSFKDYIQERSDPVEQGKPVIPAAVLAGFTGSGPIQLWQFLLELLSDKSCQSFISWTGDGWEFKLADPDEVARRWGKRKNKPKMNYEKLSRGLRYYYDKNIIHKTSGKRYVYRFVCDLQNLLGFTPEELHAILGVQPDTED
# Procedure, shortened: as §1
# SPDEF = biological target: T9, SPDEF (Homo sapiens, UniProt O95238 1-335); settings: protein: recombinant; tags: N-terminal GST; dsDNA, one strand shown
# T9 sequence: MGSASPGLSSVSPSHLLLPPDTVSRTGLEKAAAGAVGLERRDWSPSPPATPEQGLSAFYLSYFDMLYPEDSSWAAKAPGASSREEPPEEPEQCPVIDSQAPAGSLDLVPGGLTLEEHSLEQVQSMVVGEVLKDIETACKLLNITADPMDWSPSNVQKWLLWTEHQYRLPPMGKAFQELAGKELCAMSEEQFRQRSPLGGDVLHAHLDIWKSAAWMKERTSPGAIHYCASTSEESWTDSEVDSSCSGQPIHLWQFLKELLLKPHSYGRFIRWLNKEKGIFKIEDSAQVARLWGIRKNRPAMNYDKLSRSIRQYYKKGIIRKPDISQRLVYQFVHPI
# Procedure, shortened: as §1
# ETV7 = biological target: T10, ETV7 (Homo sapiens, UniProt Q9Y603 1-341); settings: protein: recombinant; tags: N-terminal GST; dsDNA, one strand shown
# T10 sequence: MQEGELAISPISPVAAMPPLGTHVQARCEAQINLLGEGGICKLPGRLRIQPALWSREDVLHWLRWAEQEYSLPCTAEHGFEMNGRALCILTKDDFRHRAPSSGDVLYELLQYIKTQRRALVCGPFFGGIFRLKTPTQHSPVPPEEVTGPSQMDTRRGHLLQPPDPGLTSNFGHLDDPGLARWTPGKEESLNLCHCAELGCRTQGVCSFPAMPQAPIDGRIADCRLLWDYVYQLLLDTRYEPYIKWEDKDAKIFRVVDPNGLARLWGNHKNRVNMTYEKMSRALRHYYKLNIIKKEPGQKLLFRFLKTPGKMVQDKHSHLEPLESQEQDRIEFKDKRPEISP
# Procedure, shortened: as §1
# ELF5 = biological target: T11, ELF5 (Homo sapiens, UniProt Q9UKW6-2 1-255); settings: protein: recombinant; tags: N-terminal GST; dsDNA, one strand shown
# T11 sequence: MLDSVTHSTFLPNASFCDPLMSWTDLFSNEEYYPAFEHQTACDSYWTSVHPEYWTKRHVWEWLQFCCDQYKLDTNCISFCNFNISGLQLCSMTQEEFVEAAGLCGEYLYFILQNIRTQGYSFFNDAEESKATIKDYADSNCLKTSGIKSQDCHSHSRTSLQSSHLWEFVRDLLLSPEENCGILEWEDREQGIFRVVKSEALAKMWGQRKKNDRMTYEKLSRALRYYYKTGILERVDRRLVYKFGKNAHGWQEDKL
# Procedure, shortened: as §1
# ETV3 = biological target: T12, ETV3 (Homo sapiens, UniProt P41162-2 1-143); settings: protein: recombinant; tags: N-terminal GST; dsDNA, one strand shown
# T12 sequence: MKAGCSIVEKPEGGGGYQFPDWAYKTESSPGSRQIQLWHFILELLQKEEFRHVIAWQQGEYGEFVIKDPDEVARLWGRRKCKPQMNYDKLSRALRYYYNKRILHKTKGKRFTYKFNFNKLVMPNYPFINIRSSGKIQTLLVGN
# Procedure, shortened: as §1
# ETV6 = ETV6 (Homo sapiens, UniProt P41212 1-452); settings: protein: recombinant; tags: N-terminal GST; dsDNA, one strand shown
# Sequence of ETV6 (P41212 whole entry): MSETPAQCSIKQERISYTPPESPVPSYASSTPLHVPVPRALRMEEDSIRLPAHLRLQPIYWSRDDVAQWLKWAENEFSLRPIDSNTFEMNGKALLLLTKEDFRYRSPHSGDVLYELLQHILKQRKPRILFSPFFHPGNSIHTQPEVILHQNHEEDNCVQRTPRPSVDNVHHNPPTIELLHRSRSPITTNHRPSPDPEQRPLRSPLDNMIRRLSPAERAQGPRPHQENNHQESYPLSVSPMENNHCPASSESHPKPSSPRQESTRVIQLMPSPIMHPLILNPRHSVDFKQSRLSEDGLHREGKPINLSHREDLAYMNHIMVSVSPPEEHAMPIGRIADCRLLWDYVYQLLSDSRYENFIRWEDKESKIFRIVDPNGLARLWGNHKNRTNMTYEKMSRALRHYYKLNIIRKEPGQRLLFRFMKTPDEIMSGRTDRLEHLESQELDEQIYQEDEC
# Procedure, shortened: as §1
sequence,measurement,setting,value
CTAAGT,binding signal,FEV,"1.13 fold enrichment (6-mer frequency, TF over GST control)"
same,binding signal,ETV5,"1.18 fold enrichment (6-mer frequency, TF over GST control)"
same,binding signal,HSF1,"1.3 fold enrichment (6-mer frequency, TF over GST control)"
same,binding signal,SPIC,"1.24 fold enrichment (6-mer frequency, TF over GST control)"
same,binding signal,ELF4,"1.24 fold enrichment (6-mer frequency, TF over GST control)"
same,binding signal,ELK4,"1.13 fold enrichment (6-mer frequency, TF over GST control)"
same,binding signal,ETV2,"1.24 fold enrichment (6-mer frequency, TF over GST control)"
same,binding signal,ELF3,"1.02 fold enrichment (6-mer frequency, TF over GST control)"
same,binding signal,CRX,"1.8 fold enrichment (6-mer frequency, TF over GST control)"
same,binding signal,ETV1,"1.18 fold enrichment (6-mer frequency, TF over GST control)"
same,binding signal,ERF,"1.13 fold enrichment (6-mer frequency, TF over GST control)"
same,binding signal,ETV3L,"1.33 fold enrichment (6-mer frequency, TF over GST control)"
same,binding signal,ETS2,"1.23 fold enrichment (6-mer frequency, TF over GST control)"
same,binding signal,SPDEF,"1.3 fold enrichment (6-mer frequency, TF over GST control)"
same,binding signal,ETV7,"1.29 fold enrichment (6-mer frequency, TF over GST control)"
same,binding signal,ELF5,"1.17 fold enrichment (6-mer frequency, TF over GST control)"
same,binding signal,ETV3,"1.21 fold enrichment (6-mer frequency, TF over GST control)"
same,binding signal,ETV6,"1.27 fold enrichment (6-mer frequency, TF over GST control)"
